Experimental findings from ChEMBL document CHEMBL4513139, “CO-ADD screening of University of Strathclyde (UK) compounds” are described below.

SMILES strings stand for the structures. Potency and affinity values are given separately.

One experiment deals with Klebsiella pneumoniae. The note with it: Concentration 32 ug.mL-1; ASSAY_TEST Inhibition of Bacterial Growth; detection method Absorption (OD600); MEDIA CAMHB; plate type 384well; NBS; CORNING #3640; time 18 hr.
Turning to `Cc1ncc(CNc2cccc(F)c2)c(N)n1`, the Inhibition is recorded as 9.56%.
On the same count and under the same terms, the value for `COc1cccc(C(=N)Nc2cc(C(=O)Nc3cc(C(=O)Nc4cc(C(=O)NCCCN5CCOCC5)n(C)c4)n(C)c3)n(C)c2)c1.O=C(O)C(F)(F)F.O=C(O)C(F)(F)F` was 14.25%; that for `CC(=N)Nc1cc(C(=O)Nc2cc(C(=O)Nc3cc(C(=O)NCCN4CCOCC4)n(C)c3)n(C)c2)n(C)c1.O=C(O)C(F)(F)F.O=C(O)C(F)(F)F` was 13.68%; that for `CC(C)CCc1sc(NC(=O)c2cc(NC(=O)c3ccc(/C=C/c4cc5ccccc5nc4Cl)cc3)cn2C)nc1C(=O)NCCN1CCOCC1.O=C(O)C(F)(F)F` was -4.36%.
Regarding `CC(C)CCn1cc(NC(=O)c2cc(NC(=O)c3cc(NC(=N)c4ccccc4)cn3C)cn2C)cc1C(=O)NCCCN(C)C.O=C(O)C(F)(F)F.O=C(O)C(F)(F)F`, the Inhibition is given as 2.69%.
The same measure, in the same setting: the value for `Cn1cc(NC(=O)c2cc(NC(=O)c3sc(N)nc3C(F)(F)F)cn2C)cc1C(=O)NCCC(=N)N.O=C(O)C(F)(F)F` was -8.6%; that for `COCCOC1CCN(C(=O)c2cc(NC(=O)c3cc(NC(=O)c4ccc(/C=C/c5ccc(OC)cc5)cc4)cn3C)cn2C)CC1.O=S(=O)(O)O` was 1.91%; that for `COC(=O)c1ccc(C(=O)Nc2cc(C(=O)Nc3cc(C(=O)NCCC(=N)N)n(C)c3)n(C)c2)cc1.O=C(O)C(F)(F)F` was 7.16%.
Still for that read-out and setting: the value for `COCCOC1CCN(C(=O)c2cc(NC(=O)c3cc(NC(=O)c4ccc(/C=C/c5cnc6ccccc6c5)cc4)cn3C)cn2C)CC1` was 10.84%; that for `CC(=O)Nc1cc(C(=O)Nc2cc(C(=O)Nc3cc(C(=O)NCCCN(C)C)n(CCC(C)C)c3)n(C)c2)n(C)c1.O=C(O)C(F)(F)F` was -0.56%; that for `COC(=O)CCC(=O)Nc1cc(C(=O)Nc2cc(C(=O)NCCC(=N)N)n(C)c2)n(C)c1.O=C(O)C(F)(F)F` was 5.44%.
On the same count and under the same terms, the value for `CC(C)c1sc(N)nc1C(=O)Nc1cc(C(=O)NCCN2CCOCC2)n(C)c1.O=C(O)C(F)(F)F` was 8.18%; that for `CC(=O)Nc1cc(C(=O)Nc2cc(C(=O)Nc3cc(C(=O)NCCCN(C)C)n(C)c3)n(C)c2)n(C)c1.O=C(O)C(F)(F)F` was 11.92%; that for `Cc1ncc(Cn2cc(CCCCO)nn2)c(N)n1` was 1.98%.
Consider `COC(=O)c1ccc(C(=O)Nc2cc(C(=O)Nc3cc(C(=O)NCCCN(C)C)n(C)c3)n(C)c2)cc1.O=C(O)C(F)(F)F`, for which the Inhibition amounted to 6.59%.
Still for that read-out and setting: the value for `Cc1ncc(CNc2ccccc2F)c(N)n1` was 12.81%; that for `CC(C)CCc1sc(NC(=O)c2cc(NC(=O)c3cc(NC(=O)CCC(=O)O)cn3C)cn2C)nc1C(=O)NCCCN(C)C.O=C(O)C(F)(F)F` was 2.15%.
For `Cc1ncc(CNc2ccc(C(F)(F)F)cc2)c(N)n1`, the Inhibition was determined as 1.98%.
With `Cn1cc(NC(=O)c2cc(NC(=O)c3sc(N)nc3C(F)(F)F)cn2C)cc1C(=O)NCCN1CCOCC1.O=C(O)C(F)(F)F`, the Inhibition is on record as -3.11%.

The next experiment concerns Candida albicans. As to conditions: 32 ug/mL.
Regarding `COc1ccc(/C=C(/C(=O)Nc2cc(C(=O)Nc3cc(C(=O)NCCCN(C)C)n(C)c3)n(C)c2)c2ccc(OC)cc2)cc1.O=C(O)C(F)(F)F`, the Inhibition is 1.83%.
Same read-out and setting: the value for `COc1cccc(C(=N)Nc2cc(C(=O)Nc3cc(C(=O)Nc4cc(C(=O)NCCCN(C)C)n(C)c4)n(C)c3)n(C)c2)c1.O=C(O)C(F)(F)F.O=C(O)C(F)(F)F` was 0.48%; that for `COc1ccc(CC(=O)Nc2cc(C(=O)Nc3cc(C(=O)Nc4cn(CCCN(C)C)cn4)n(C)c3)n(C)c2)cc1.O=C(O)C(F)(F)F` was 1.27%.
On the same count and under the same terms, the value for `Cc1ncc(Cn2cc(CCO)nn2)c(N)n1` was 0.2%; that for `Cn1cc(NC(=O)c2cc(NC(=O)c3ccc(/C=C/c4cccc(F)c4)cc3)cn2C)cc1C(=O)NCCN1CCOCC1.O=C(O)C(F)(F)F` was 24.2%.
Take `Cc1ncc(Cn2cc(CCCN)nn2)c(N)n1.Cl`: the Inhibition was found to be 3.42%.
Take `COc1cccc(C(=N)Nc2cc(C(=O)Nc3cc(C(=O)Nc4cn(CCCN(C)C)cn4)n(C)c3)n(C)c2)c1.O=C(O)C(F)(F)F.O=C(O)C(F)(F)F`: the Inhibition is 0.2%.
On the same count and under the same terms, the value for `CCOC(=O)CCC(NC(=O)c1ccc(NCc2cn(Cc3cnc(C)nc3N)nn2)cc1)C(=O)OCC` (stereo not drawn) was 5.67%.
The same measure, in the same setting: the value for `Cn1cc(NC(=O)c2cc(NC(=O)CCC(=O)O)cn2C)cc1C(=O)NCCN1CCOCC1.O=C(O)C(F)(F)F` was 1.67%.
Same read-out and setting: the value for `CN(C)CCCNC(=O)c1cc(NC(=O)c2cc(NC(=O)c3cc(NC(=N)N)cn3C)cn2C)cn1C.O=C(O)C(F)(F)F.O=C(O)C(F)(F)F` was 2.03%; that for `Cc1ncc(CNc2cccc(F)c2)c(N)n1` was 1.91%.
For the compound `COc1cccc(C(=N)Nc2cc(C(=O)Nc3cc(C(=O)Nc4cc(C(=O)NCCCN5CCOCC5)n(C)c4)n(C)c3)n(C)c2)c1.O=C(O)C(F)(F)F.O=C(O)C(F)(F)F`, the Inhibition came out at 1.73%.
Still for that read-out and setting: the value for `CC(=N)Nc1cc(C(=O)Nc2cc(C(=O)Nc3cc(C(=O)NCCN4CCOCC4)n(C)c3)n(C)c2)n(C)c1.O=C(O)C(F)(F)F.O=C(O)C(F)(F)F` was 2.29%.
Same read-out and setting: the value for `CC(C)CCc1sc(NC(=O)c2cc(NC(=O)c3ccc(/C=C/c4cc5ccccc5nc4Cl)cc3)cn2C)nc1C(=O)NCCN1CCOCC1.O=C(O)C(F)(F)F` was 2.62%.
The same measure, in the same setting: the value for `CC(C)CCn1cc(NC(=O)c2cc(NC(=O)c3cc(NC(=N)c4ccccc4)cn3C)cn2C)cc1C(=O)NCCCN(C)C.O=C(O)C(F)(F)F.O=C(O)C(F)(F)F` was 0.79%; that for `Cn1cc(NC(=O)c2cc(NC(=O)c3sc(N)nc3C(F)(F)F)cn2C)cc1C(=O)NCCC(=N)N.O=C(O)C(F)(F)F` was 5.72%.
For the compound `COCCOC1CCN(C(=O)c2cc(NC(=O)c3cc(NC(=O)c4ccc(/C=C/c5ccc(OC)cc5)cc4)cn3C)cn2C)CC1.O=S(=O)(O)O`, the Inhibition is 3.1%.
Still for that read-out and setting: the value for `COC(=O)c1ccc(C(=O)Nc2cc(C(=O)Nc3cc(C(=O)NCCC(=N)N)n(C)c3)n(C)c2)cc1.O=C(O)C(F)(F)F` was 5.42%; that for `COCCOC1CCN(C(=O)c2cc(NC(=O)c3cc(NC(=O)c4ccc(/C=C/c5cnc6ccccc6c5)cc4)cn3C)cn2C)CC1` was 3.83%.
For `CC(=O)Nc1cc(C(=O)Nc2cc(C(=O)Nc3cc(C(=O)NCCCN(C)C)n(CCC(C)C)c3)n(C)c2)n(C)c1.O=C(O)C(F)(F)F`, the Inhibition is 0.94%.
On to `COC(=O)CCC(=O)Nc1cc(C(=O)Nc2cc(C(=O)NCCC(=N)N)n(C)c2)n(C)c1.O=C(O)C(F)(F)F`, for which the Inhibition came to 2.68%.
Still for that read-out and setting: the value for `CC(C)c1sc(N)nc1C(=O)Nc1cc(C(=O)NCCN2CCOCC2)n(C)c1.O=C(O)C(F)(F)F` was 3.26%.
Still for that read-out and setting: the value for `CC(=O)Nc1cc(C(=O)Nc2cc(C(=O)Nc3cc(C(=O)NCCCN(C)C)n(C)c3)n(C)c2)n(C)c1.O=C(O)C(F)(F)F` was 0.65%; that for `Cc1ncc(Cn2cc(CCCCO)nn2)c(N)n1` was 2.99%; that for `COC(=O)c1ccc(C(=O)Nc2cc(C(=O)Nc3cc(C(=O)NCCCN(C)C)n(C)c3)n(C)c2)cc1.O=C(O)C(F)(F)F` was 1.31%.
As to `Cc1ncc(CNc2ccccc2F)c(N)n1`, the Inhibition amounted to 1.65%.
Still for that read-out and setting: the value for `CC(C)CCc1sc(NC(=O)c2cc(NC(=O)c3cc(NC(=O)CCC(=O)O)cn3C)cn2C)nc1C(=O)NCCCN(C)C.O=C(O)C(F)(F)F` was 2.8%; that for `Cc1ncc(CNc2ccc(C(F)(F)F)cc2)c(N)n1` was 0.52%.
The same measure, in the same setting: the value for `Cn1cc(NC(=O)c2cc(NC(=O)c3sc(N)nc3C(F)(F)F)cn2C)cc1C(=O)NCCN1CCOCC1.O=C(O)C(F)(F)F` was 1.1%.
